Experimental data taken from PubChem BioAssay (Tox21).
Results filed as inconclusive are left out. Entries that show only a call come without a potency. A number with no mark means an inactive call. The source made the active and inactive calls. Calls follow the shape of the dose curve; as a rule, active = well fitted curve in the direction sought with a large enough effect in the repeat runs; inconclusive = weak or mixed curves; inactive = no such curve, though single readings can be large; an effect the other way counts as inactive or inconclusive.

How the values were obtained:
[1] = biological target: Cytochrome P450 2C19 (Homo sapiens) (UniProt P33261); test: Cytochrome P450 Family 2 Subfamily C Member 19 (CYP2C19) small molecule antagonists: luciferase reporter qHTS assay (AID 1671197); settings: P450-Glo CYP2C19 enzyme, luciferin luminescence, 1 h; series mostly up to 52.9 µM; also: nearly all actives have a fitted effect of over 65% in size
Procedure, shortened: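 Light output is proportional to CYP2C19 activity: proluciferin substrate is converted to luciferin, then detected by a luciferin detection reagent that also stops the 1 h, 37C NADPH-driven reaction. Ketoconazole serves as positive control.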

[2] = biological target: Cytochrome P450 2C9 (Homo sapiens) (UniProt P11712); test: Cytochrome P450 Family 2 Subfamily C Member 9 (CYP2C9) small molecule antagonists: luciferase reporter qHTS assay (AID 1671198); settings: P450-Glo CYP2C9 enzyme assay, luciferin luminescence; series mostly up to 115 µM; also: nearly all actives have a fitted effect of over 50% in size
Procedure, shortened: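 P450-Glo proluciferin substrate with CYP2C9 enzyme; 10 min RT preincubation, then NADPH regeneration 1 h at 37C; luciferin detection reagent 20 min RT, luminescence in relative luminescence units.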

[3] = biological target: Cytochrome P450 1A2 (Homo sapiens) (UniProt P05177); test: Cytochrome P450 Family 1 Subfamily A Member 2 (CYP1A2) small molecule antagonists: luciferase reporter qHTS assay (AID 1671199); settings: P450-Glo CYP1A2 enzyme, luciferin luminescence, 1 h; series mostly up to 53 µM; also: nearly all actives have a fitted effect of over 50% in size
Procedure, shortened: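 Enzymatic CYP1A2 assay, human, luminescent: 10 min compound–enzyme–substrate preincubation, 1 h NADPH-dependent turnover, 20 min detection step, room temperature throughout. Reduced light indicates lower CYP1A2 activity.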

[4] = biological target: Voltage-gated inwardly rectifying potassium channel KCNH2 (Homo sapiens) (UniProt Q12809); test: Human Ether-a-go-go-Related Gene (hERG) channel small molecule antagonists: fluorescence cell-based qHTS assay (AID 1671200); settings: hERG-U2OS cells, FluxOR thallium flux fluorescence; series mostly up to 76.8 µM; also: nearly all actives have a fitted effect of over 50% in size;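 as to activity change, negative = inhibition: hERG-expressing U2OS cells given a thallium stimulus after FluxOR II dye loading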
Procedure, shortened: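 hERG-U2OS cells plated overnight at 37 C, loaded with FluxOR II dye 1 h at RT in dark; after 10 min, thallium stimulus added. Fluorescence (480/540 nm) read kinetically for 2 min at 1 s intervals.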

[5] = biological target: Cytochrome P450 3A4 (Homo sapiens) (UniProt P08684); test: Cytochrome P450 Family 3 Subfamily A Member 4 (CYP3A4) small molecule antagonists: luciferase reporter qHTS assay (AID 1671201); settings: P450-Glo CYP3A4 enzyme, luciferin luminescence, 1 h; series mostly up to 115 µM; also: nearly all actives have a fitted effect of over 50% in size
Procedure, shortened: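 P450-Glo CYP3A4 luminescent assay: compounds preincubated 10 min at room temperature with enzyme and proluciferin substrate, NADPH regeneration added, 1 h room-temperature reaction, stopped with luciferin detection reagent; luminescence read after 20 min. Ketoconazole positive control.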
Potency is read from the fitted curve at half-maximal effect.

Chain of Voltage-gated inwardly rectifying potassium channel KCNH2 (Homo sapiens) (Q12809 whole entry, looked up): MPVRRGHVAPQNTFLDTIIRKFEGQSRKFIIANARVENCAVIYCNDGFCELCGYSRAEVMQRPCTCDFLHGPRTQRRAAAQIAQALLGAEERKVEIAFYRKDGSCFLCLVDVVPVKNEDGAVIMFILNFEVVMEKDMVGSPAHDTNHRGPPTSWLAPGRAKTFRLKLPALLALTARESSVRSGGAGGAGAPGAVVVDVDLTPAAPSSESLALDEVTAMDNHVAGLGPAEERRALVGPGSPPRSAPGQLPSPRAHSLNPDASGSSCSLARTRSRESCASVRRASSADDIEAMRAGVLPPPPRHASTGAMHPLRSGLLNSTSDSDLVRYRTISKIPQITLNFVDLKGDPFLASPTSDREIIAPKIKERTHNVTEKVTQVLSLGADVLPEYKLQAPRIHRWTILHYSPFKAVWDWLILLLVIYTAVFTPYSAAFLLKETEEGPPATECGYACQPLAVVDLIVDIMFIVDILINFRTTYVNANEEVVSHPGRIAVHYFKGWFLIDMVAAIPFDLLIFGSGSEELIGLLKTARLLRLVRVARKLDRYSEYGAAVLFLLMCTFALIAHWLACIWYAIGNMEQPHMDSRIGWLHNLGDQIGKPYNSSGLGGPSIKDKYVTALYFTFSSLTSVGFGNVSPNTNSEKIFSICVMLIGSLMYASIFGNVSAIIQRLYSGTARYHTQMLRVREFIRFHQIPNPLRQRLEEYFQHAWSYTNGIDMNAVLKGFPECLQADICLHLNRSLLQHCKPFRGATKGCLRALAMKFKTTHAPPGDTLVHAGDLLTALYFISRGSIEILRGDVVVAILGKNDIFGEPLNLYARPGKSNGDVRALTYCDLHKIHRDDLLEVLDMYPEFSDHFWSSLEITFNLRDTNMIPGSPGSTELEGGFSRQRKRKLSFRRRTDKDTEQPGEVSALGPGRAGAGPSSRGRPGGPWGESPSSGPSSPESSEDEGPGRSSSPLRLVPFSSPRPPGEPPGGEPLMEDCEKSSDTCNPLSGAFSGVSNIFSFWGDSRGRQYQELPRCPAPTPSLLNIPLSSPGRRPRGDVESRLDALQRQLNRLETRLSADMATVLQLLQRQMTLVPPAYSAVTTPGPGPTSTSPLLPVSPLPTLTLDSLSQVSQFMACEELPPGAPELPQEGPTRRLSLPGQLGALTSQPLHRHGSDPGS
Chain of Cytochrome P450 2C19 (Homo sapiens) (P33261 whole entry, looked up): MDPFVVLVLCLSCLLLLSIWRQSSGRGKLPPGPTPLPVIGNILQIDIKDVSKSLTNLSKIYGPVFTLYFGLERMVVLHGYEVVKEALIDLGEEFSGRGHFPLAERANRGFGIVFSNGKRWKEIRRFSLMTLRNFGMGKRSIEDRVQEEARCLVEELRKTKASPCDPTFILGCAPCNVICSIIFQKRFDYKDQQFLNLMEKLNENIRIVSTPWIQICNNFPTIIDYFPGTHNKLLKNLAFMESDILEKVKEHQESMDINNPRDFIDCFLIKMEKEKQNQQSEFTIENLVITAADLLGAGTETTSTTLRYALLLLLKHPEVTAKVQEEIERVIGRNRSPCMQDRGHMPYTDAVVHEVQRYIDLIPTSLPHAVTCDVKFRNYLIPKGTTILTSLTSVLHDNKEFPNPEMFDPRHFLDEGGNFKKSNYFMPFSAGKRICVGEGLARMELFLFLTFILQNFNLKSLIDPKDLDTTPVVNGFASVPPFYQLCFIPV
Chain of Cytochrome P450 1A2 (Homo sapiens) (P05177 whole entry, looked up): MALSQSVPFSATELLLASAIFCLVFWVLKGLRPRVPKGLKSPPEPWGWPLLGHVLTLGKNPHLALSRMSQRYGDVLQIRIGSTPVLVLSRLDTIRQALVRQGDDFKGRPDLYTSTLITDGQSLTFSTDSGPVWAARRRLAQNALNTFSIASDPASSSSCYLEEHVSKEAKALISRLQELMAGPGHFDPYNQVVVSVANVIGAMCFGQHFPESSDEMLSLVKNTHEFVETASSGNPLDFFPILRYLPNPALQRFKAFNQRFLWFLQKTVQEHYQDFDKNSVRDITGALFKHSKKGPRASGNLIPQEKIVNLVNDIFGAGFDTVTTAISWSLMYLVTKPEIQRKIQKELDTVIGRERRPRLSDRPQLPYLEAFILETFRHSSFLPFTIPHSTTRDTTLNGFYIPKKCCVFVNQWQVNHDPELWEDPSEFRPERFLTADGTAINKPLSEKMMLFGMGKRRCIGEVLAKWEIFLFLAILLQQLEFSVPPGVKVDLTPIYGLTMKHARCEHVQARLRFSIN
Chain of Cytochrome P450 3A4 (Homo sapiens) (P08684 whole entry, looked up): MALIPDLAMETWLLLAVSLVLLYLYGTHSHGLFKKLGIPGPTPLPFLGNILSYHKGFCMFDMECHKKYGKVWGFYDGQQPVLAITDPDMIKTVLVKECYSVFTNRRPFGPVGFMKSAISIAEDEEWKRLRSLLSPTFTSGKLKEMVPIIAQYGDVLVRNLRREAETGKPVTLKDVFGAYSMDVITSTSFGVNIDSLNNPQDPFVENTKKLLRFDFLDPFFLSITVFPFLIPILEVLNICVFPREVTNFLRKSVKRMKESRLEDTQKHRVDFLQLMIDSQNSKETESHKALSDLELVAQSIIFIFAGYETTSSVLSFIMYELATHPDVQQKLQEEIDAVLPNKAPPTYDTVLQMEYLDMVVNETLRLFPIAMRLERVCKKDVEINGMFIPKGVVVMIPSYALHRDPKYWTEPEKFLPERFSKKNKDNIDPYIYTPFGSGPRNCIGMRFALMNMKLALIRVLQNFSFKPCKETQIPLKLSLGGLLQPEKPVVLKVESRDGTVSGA
Chain of Cytochrome P450 2C9 (Homo sapiens) (P11712 whole entry, looked up): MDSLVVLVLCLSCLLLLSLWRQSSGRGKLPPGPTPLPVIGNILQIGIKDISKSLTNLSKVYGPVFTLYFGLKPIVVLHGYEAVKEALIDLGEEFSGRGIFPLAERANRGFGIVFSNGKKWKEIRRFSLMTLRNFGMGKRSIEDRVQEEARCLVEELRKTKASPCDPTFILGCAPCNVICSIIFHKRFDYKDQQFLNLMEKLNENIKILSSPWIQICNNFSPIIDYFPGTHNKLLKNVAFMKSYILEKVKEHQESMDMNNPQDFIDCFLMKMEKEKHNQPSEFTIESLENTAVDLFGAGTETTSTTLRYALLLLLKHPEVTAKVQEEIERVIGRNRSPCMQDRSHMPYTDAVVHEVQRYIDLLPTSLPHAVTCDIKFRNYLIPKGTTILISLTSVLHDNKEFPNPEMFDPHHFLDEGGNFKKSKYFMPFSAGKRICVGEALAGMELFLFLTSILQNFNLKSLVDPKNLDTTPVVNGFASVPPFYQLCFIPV

SMILES	Potency [1]	Potency [2]	Potency [3]	Potency [4]	Potency [5]	activity change, negative = inhibition [2]	activity change, negative = inhibition [4]	activity change, negative = inhibition [5]
O=[N+]([O-])c1cccc(S(=O)(=O)O)c1	32.2 µM (active)	32.2 µM (active)	40.5 µM (active)	22.2 µM (active)	36.1 µM (active)			
O=C(Cl)c1cc(C(=O)Cl)cc(C(=O)Cl)c1	inactive	28.3 µM (active)	39.9 µM (active)					
Cc1nn(C)c(Oc2ccccc2)c1/C=N/OCc1ccc(C(=O)OC(C)(C)C)cc1	2 µM (active)	2.83 µM (active)						
Cc1c(N)cccc1[N+](=O)[O-]	inactive	inactive	32.2 µM (active)	inactive				
C/C=C(/C(=C/C)c1ccc(OC(C)=O)cc1)c1ccc(OC(C)=O)cc1	17.4 µM (active)	7.76 µM (active)	inactive	inactive	inactive			
c1cc(CCCc2ccncc2)ccn1	1.59 µM (active)	5.64 µM (active)	1.78 µM (active)	inactive	1 µM (active)			
CCCCCC[C@@H](O)C/C=C\CCCCCCCC(=O)OC	25.3 µM (active)	12.7 µM (active)	35.7 µM (active)	inactive	inactive			
CC(CSC(=O)c1ccccc1)C(=O)N1C[C@@H](Sc2ccccc2)C[C@H]1C(=O)O (some centres undefined)	inactive		inactive			-9.74% [at 23.6 µM]	3.26% [at 15.8 µM]	15.7% [at 23.6 µM]
CCOC(=O)C(O)c1ccccc1 (centres undefined)	inactive	inactive	inactive		inactive			
COC(C)(C)CCO	inactive	inactive	inactive	inactive	inactive			
O=[N+]([O-])c1ccc(NCCO)c(OCCO)c1	inactive	inactive	17.9 µM (active)	inactive	inactive			
COc1ccc(C(=O)Nc2nc3ccccc3c(NCc3ccccc3)c2C#N)cc1	17.8 µM (active)	2 µM (active)	15.9 µM (active)		4.48 µM (active)			
CCCCCCCCO[C@@H]1O[C@H](CO)[C@@H](O)[C@H](O)[C@H]1O	inactive	inactive	inactive	inactive	inactive			
COc1ccc(C(=O)c2ccc(OC)cc2O)c(O)c1	0.802 µM (active)	11.3 µM (active)	0.402 µM (active)	inactive	25.4 µM (active)			
NCCCN1CCOCC1	inactive	inactive	inactive	inactive	inactive			
CN1CCC(N(Cc2cccs2)c2ccccc2)CC1	inactive	inactive	inactive	2.68 µM (active)	inactive			
CCOC(=O)COC(=O)c1cc(Oc2ccc(C(F)(F)F)cc2Cl)ccc1[N+](=O)[O-]	11.2 µM (active)	6.33 µM (active)	22.4 µM (active)		inactive			
CCO[Si](CCCCl)(OCC)OCC	31.4 µM (active)	35.3 µM (active)	inactive	inactive	3.53 µM (active)			
O=P(O)(OCc1ccccc1)OCc1ccccc1	inactive	22.4 µM (active)	inactive	inactive	inactive			
C=C1C(=C/C=C2\CCC[C@]3(C)[C@@H]([C@H](C)/C=C/[C@@H](O)C4CC4)CC[C@@H]23)C[C@@H](O)C[C@@H]1O	7.76 µM (active)	15.5 µM (active)	inactive	inactive	inactive			
CCC(C)(C)CC	inactive	inactive	inactive	inactive	inactive			
Nc1c(CC(=O)O)cccc1C(=O)c1ccc(Br)cc1	inactive	inactive	inactive	inactive	inactive			
O=C1CCCCCCCCCCCC(=O)OCCO1	71 µM (active)	63.3 µM (active)	39.9 µM (active)		35.6 µM (active)			
N=c1ccn2c(n1)O[C@H]1[C@H](O)[C@@H](CO)O[C@H]12	inactive	inactive	inactive	inactive	inactive			
O=C(O)C1(C(=O)O)CCC1.[NH2-].[NH2-].[Pt+2]	21.9 µM (active)	8.71 µM (active)	13.8 µM (active)	inactive	inactive			
CC(C)(C)Cl	inactive	inactive	inactive	inactive	inactive			
Cn1c(=O)cc(Oc2ccc(F)cc2F)c2cnc(NCC(C)(C)O)nc21	71 µM (active)	56.4 µM (active)	28.3 µM (active)	inactive	inactive			
CCOC(=O)Cc1cccc2ccccc12	20 µM (active)	inactive	15.9 µM (active)	inactive	inactive			
CC(C)=CCC/C(C)=C/CC/C(C)=C/CO	4.48 µM (active)	17.8 µM (active)	28.3 µM (active)		25.2 µM (active)			
